Nine sequences from the OligoGym collection can be followed below.
Note: reference of the scale not given here.

In the first test the target is TSC22D3. The test is described as follows: pooled miR-30 sensor sort-seq; sequence = guide strand. The settings on record: shRNA.
As for TGAGCTTGTCGGTATTGAGGTT, the sensor-assay potency score (higher = more potent) is -0.394. As for TAGCTGGGAGTTCTTCTCCACC, the sensor-assay potency score (higher = more potent) was -1.58. On the same count and under the same terms, in the case of TTGTCGGTATTGAGGTTCTCAA it was -1.48. Same read-out and setting: the result for TTCTTCATAGGAACAGTCGTTG reads -0.524; that for TTCTTCTCCACCAGCTCTCGGA, -1.12. The same measure, in the same setting: the result for TTGAGCTTGTCGGTATTGAGGT reads -0.00573.

The next test concerns the target TSEN34. The test is described as above. The settings on record: shRNA.
Turning to TAGACCAGGAAGTCACCTCCGA, the sensor-assay potency score (higher = more potent) came to 0.0618. Same read-out and setting: the result for TCTCTGTAGATACTGTAGCGCA reads -0.97; that for AATCTTCTCCAGGAGCTCCTGA, -1.01.
